For 57 compounds, binding response (% of control) results are on record in PubChem BioAssay AID1531 (NMMLSC, 2009).

Values joined by “and” are separate entries in the source; they are usually repeats but may differ in a detail not shown here. Identical values can stand only once. Screen size: about 290,000 compounds; about 3,300 (1.1%) were called active. Only a selection was taken, and actives are over-represented in it overall. Values without a mark were called inactive. No stated cut-off is given here; in the data, active means binding response below about 67% or above about 130%; inconclusive means no clear call, values can overlap the other calls; inactive means in between.

The assay concerns the target Mitogen-activated protein kinase kinase kinase 2 (Homo sapiens) (UniProt Q9Y2U5). Put plainly: modulators of MEK5 binding to wildtype MEKK2, primary screen, biochemical, multiplex bead flow cytometry, Alexa488-MEK5 (AID 1531). Particulars: Alexa488-MEK5 binding to MEKK2 WT, at 10 µM, actives lie on both sides.
In the case of `O=C(NCCN1CCOCC1)c1ccc2c(c1)N(Cc1ccc(Cl)cc1)CCS2`, the binding response (% of control) is 104%. As to `CCn1cc(CN2CCC(C(=O)Nc3cccc(-c4cccc(Cl)c4)c3)CC2)cn1`, the binding response (% of control) is 160% (active). In the case of `COc1ccc(C(=O)N2CCCCC2C(=O)Nc2ccc(-n3nc(C)cc3C)cc2)o1` (configuration not stated) it was 107%. To `CCN(CC)c1ccc(/C=N/NC(=O)CNC(=O)c2cccs2)cc1` belongs 92%; to `CCC1=NN2C(=N)/C(=C/c3cc(C)n(-c4ccccc4)c3C)C(=O)N=C2S1`, 98%; to `O=C(CC1SCCNC1=O)Nc1ccc(Cl)c(Cl)c1` (configuration not stated), 186% (active). As to `O=C(NCC(=O)N(c1ccccc1)C(C(=O)NCC1CCCO1)c1ccccc1)c1cccs1` (configuration not stated), the binding response (% of control) was 103%. To `O=C(NCc1nnc(SCC(=O)N2CCCCCC2)o1)c1ccc(F)cc1` belongs 102%; to `COc1ccc(NC(=O)CSc2nc3ccccc3c(=O)n2C)cc1`, 105%. As to `Cc1cc(C)n(CC(O)COc2ccc(C(C)(C)C)cc2)n1` (configuration not stated), the binding response (% of control) is 107%. In the case of `Cc1cc(C)cc(N(CC(=O)NC2CCCC2)C(=O)CCC(=O)Nc2cc(C)on2)c1` it was 96%; in that of `COc1ccc(CCNCc2c(-c3ccccc3)n(C)c3ccccc23)cc1`, 131%; in that of `OCCNc1nc(Nc2ccc(Cl)c(Cl)c2)nc2ccccc12`, 150% (active). In the case of `O=C(c1ccc(Cl)cc1)n1cnc2ccccc21` it was 106%. In the case of `Cc1cccc(NC(=O)c2cccc(C(F)(F)F)c2)c1` it was 91%; in that of `COc1ccc(N=C2SC(C(=O)Nc3ccc(F)cc3)CC(=O)N2C)cc1` (configuration not stated), 97%.

With `O=C(NCc1ccccc1Cl)NC(=O)c1csc([N+](=O)[O-])c1`, the binding response (% of control) was -14% [inhibitor] (active).

As for `COc1ccc2c(c1)CCNC2Cc1ccc(OC)c(O)c1` (configuration not stated), the binding response (% of control) was 96%.

On to `O=C(NCCc1ccc(Cl)cc1)C1CC(=O)N(C2CCCCC2)C1` (configuration not stated), for which the binding response (% of control) is 98%. In the case of `OC(COc1ccc(F)cc1Cl)CN1CCc2ccccc2C1` (configuration not stated) it was 105%; in that of `O=C(O)c1cc(S(=O)(=O)N(Cc2ccccc2)c2cccc(C(F)(F)F)c2)ccc1Cl`, 108%. In the case of `Cc1ccc(N2C(=O)CC(N3CCSCC3)C2=O)c(C)c1` (configuration not stated) it was 62% [inhibitor] (active); in that of `CCC(C)(C)NC(=O)C1c2ccccc2Oc2ccccc21`, 97%. To `Cc1ccccc1OCC(O)CN1CCN(c2ccccn2)CC1` (configuration not stated) belongs 99%.

In the case of `COc1cc2c(cc1OC)C(c1ccccc1Br)NC(=O)C2` (configuration not stated), the binding response (% of control) was 103%. As to `COC(=O)c1c(-c2ccsc2)oc2ccc(-c3cc(OC)c(OC)c(OC)c3)cc12`, the binding response (% of control) was 96%. To `Cc1c(CCO)sc[n+]1CC(=O)OC12CC3CC(CC(C3)C1)C2` belongs 97%; to `COc1ccc(CCNC(=O)CCNS(=O)(=O)c2cc(Br)cnc2N)cc1OC`, 106%. In the case of `NC(N)=Nc1nc(-c2ccccc2)c2cc(Cl)ccc2n1` it was 150% (active); in that of `Nc1nc(Nc2ccccc2F)nc(NC2CCCCC2)c1[N+](=O)[O-]`, 98%. To `CC(C)(C)NC(=O)Cn1cnc2cc([N+](=O)[O-])ccc2c1=O` belongs 88%; to `Cc1snc(SCc2c(F)cccc2Cl)c1C#N`, 108%. Take `CC1CN(C(=O)CCC(=O)NC2CCN(Cc3ccccc3)CC2)c2ccccc2O1` (configuration not stated): the binding response (% of control) is 107%.

On to `COC(=O)CN1C(=O)C(C)(C)Oc2ccc(C(=O)Nc3cccc(OC)c3)cc21`, for which the binding response (% of control) is 108%. As to `CC(C)(C)C(=O)c1cnc(Nc2ccccc2)s1`, the binding response (% of control) was 100%.

`O=C1CCNCCN1[C@H](CO)Cc1ccccc1`: the binding response (% of control) is 110%. To `CC(=O)Oc1ccc(-c2nc3c(C)cccc3c(=O)o2)cc1` belongs 106%. In the case of `CCCN1CCN(C(=O)CCCNC(=O)c2ccc(Cl)cc2)CC1` it was 100%; in that of `CC(=O)Nc1cccc(OCC(=O)/C=C2\N(C)c3ccccc3C2(C)C)c1`, 63% [inhibitor] (active).

With `CC(C)C[C@H](NC(=O)C1CCC(CNC(=O)[C@@H]2CCCN2C(=O)OC(C)(C)C)CC1)C(=O)O` (some centres not stated), the binding response (% of control) was 103%.

On to `C=C1CCN([C@@H](Cc2ccccc2)C(=O)N2CCOCC2)S(=O)(=O)c2ccccc21`, for which the binding response (% of control) was 107%. As to `CCN(CC)CCN(C(=O)c1ccc(S(=O)(=O)N2CCOCC2)cc1)c1nc2cc3c(cc2s1)OCCO3`, the binding response (% of control) is 115%. For the compound `COc1ccc(-c2nc3c(s2)CCc2onc(-c4ccc(Br)cc4)c2-3)cc1`, the binding response (% of control) is 95%. Consider `O=C(CN(Cc1ccccc1)C(=O)CCC(=O)Nc1ccccn1)NCCc1ccccc1`, for which the binding response (% of control) was 107%. To `COC(=O)c1[nH]c2ccc(Br)cc2c1NC(=O)Oc1ccccc1` belongs 103%.

`CC(C)(C)NCC(O)COc1cccc2[nH]c(=O)[nH]c12` (configuration not stated): the binding response (% of control) was 113%. In the case of `CC1(OC(=O)CCc2ccccc2)C(=O)C=C2C=C(c3ccc(C#N)cc3)N(CCc3ccccn3)C=C2C1=O` (configuration not stated) it was 111%. For the compound `CN1CCN(/N=C/c2ccc(C#N)cc2)CC1`, the binding response (% of control) is 166% (active). For `CC(=O)Nc1ccc(C(=O)Nc2nc(-c3cc(C)n(Cc4ccccc4)c3C)cs2)cc1`, the binding response (% of control) was 107%. Regarding `CCOC(=O)c1ccc(N2C(=O)CC(N3CCC(C(=O)OCC)CC3)C2=O)cc1` (configuration not stated), the binding response (% of control) was 105%. To `O=C(c1cccc([N+](=O)[O-])c1)N1CCN(C(=O)c2ccco2)CC1` belongs 99%; to `CN1CCN(/N=C/c2ccc(-c3ccc([N+](=O)[O-])cc3)o2)CC1`, 103%. In the case of `COc1ccccc1OCCNCC(O)COc1cccc2[nH]c3ccccc3c12` (configuration not stated) it was 166% (active) and 155% (active) and 213% (active); in that of `Cc1ccc(C)c(CN2CCC(CNC(=O)Nc3ccc(C)c(F)c3)CC2)c1`, 150% (active); in that of `Cc1cccc(Nc2nc(NCCO)nc(N3CCCC3)n2)c1`, 109%.

Turning to `CCOC(=O)c1cc2occc2n1CC(=O)N1CCN(C(=O)c2ccco2)CC1`, the binding response (% of control) is -8% [inhibitor] (active). To `CSc1nc2ccc(S(=O)(=O)N3CCc4ccccc43)cc2s1` belongs 98%.
